Bioassay records: PubChem, National Center for Advancing Translational Sciences (NCATS)
An excerpt weighted towards active compounds, which were near 5.7% of everything screened.
KDM4E inh: blocks human JMJD2E demethylase activity | B2RXH2 | JMJD2E catalytic domain, FDH-coupled NADH fluorescence (FDH is formaldehyde dehydrogenase) | Potency, µM (highest dose often 57.1 µM), for the others: top-dose activity change, negative = inhibition, usual class: inhibitors | 1.6% of 230,000 active | AID 2147; active means well fitted inhibition curve with a large enough effect, not every such curve was filed as active; inconclusive means small, poorly fitted or top-dose-only effect, or another doubt; inactive means no such curve, though single readings can be large or run the other way;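 further: potency means the concentration at half of the fitted maximal effect; 0% = wells with enzyme and -100% = buffer wells without enzyme; nearly all actives have a fitted effect of over 50% in size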
PI5P4K alpha inh: blocks human PI5P4K alpha kinase activity; P48426; AID 652105; PI5P4Kalpha enzyme, ADP-Glo luminescence, 60 min; hits give low values; 1.2% of 330,000 active; max response, %; active means max response of -50% or lower; inconclusive means between -30% and -50%; inactive means -30% or higher; further: value at the top dose of about 77 µM; on the % scale 0 is the no-effect control and ±100 the full control effect
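qHTS, 1536-well: enzyme/substrate mix, compound by pin tool, 5 microM ATP final; RT 60 min; ADP-Glo reagents 1 (45 min) then 2 (30 min); luminescence.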
L3MBTL1 inh: inhibitors of human L3MBTL1 | AID 485360 | AlphaScreen L3MBTL1–H3K9me1 peptide binding | Potency, µM (series often up to 57.1 µM), for the others: top-dose activity, negative = inhibition, usual class: inhibitors | Q9Y468 | 0.66% of 230,000 active; further: potency means the concentration at half of the fitted maximal effect; on the % scale 0 is the no-effect control and ±100 the full control effect; nearly all actives have a fitted effect of over 60% in size
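L3MBTL1 (50 nM) pre-complexed 30 min with biotinylated H3(1-15)K9me1 peptide (75 nM), then compounds added for 30 min at room temperature; AlphaScreen streptavidin donor/nickel chelate acceptor beads (10 ug/mL final) read after 30 min dark incubation.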
BAZ2B inh: inhibitors of human BAZ2B bromodomain | AlphaScreen BAZ2B-H3K14Ac peptide displacement | AID 504333 | 4.4% of 360,000 active | Q9UIF8 | Potency, µM (doses to about 114 µM), for the others: top-dose activity change, negative = inhibition, most hits filed as inhibitors; further: potency means the concentration at half of the fitted maximal effect; on the % scale 0 is the no-effect control and ±100 the full control effect; nearly all actives have a fitted effect of over 60% in size
Target sequence (Q9UIF8 whole entry, looked up): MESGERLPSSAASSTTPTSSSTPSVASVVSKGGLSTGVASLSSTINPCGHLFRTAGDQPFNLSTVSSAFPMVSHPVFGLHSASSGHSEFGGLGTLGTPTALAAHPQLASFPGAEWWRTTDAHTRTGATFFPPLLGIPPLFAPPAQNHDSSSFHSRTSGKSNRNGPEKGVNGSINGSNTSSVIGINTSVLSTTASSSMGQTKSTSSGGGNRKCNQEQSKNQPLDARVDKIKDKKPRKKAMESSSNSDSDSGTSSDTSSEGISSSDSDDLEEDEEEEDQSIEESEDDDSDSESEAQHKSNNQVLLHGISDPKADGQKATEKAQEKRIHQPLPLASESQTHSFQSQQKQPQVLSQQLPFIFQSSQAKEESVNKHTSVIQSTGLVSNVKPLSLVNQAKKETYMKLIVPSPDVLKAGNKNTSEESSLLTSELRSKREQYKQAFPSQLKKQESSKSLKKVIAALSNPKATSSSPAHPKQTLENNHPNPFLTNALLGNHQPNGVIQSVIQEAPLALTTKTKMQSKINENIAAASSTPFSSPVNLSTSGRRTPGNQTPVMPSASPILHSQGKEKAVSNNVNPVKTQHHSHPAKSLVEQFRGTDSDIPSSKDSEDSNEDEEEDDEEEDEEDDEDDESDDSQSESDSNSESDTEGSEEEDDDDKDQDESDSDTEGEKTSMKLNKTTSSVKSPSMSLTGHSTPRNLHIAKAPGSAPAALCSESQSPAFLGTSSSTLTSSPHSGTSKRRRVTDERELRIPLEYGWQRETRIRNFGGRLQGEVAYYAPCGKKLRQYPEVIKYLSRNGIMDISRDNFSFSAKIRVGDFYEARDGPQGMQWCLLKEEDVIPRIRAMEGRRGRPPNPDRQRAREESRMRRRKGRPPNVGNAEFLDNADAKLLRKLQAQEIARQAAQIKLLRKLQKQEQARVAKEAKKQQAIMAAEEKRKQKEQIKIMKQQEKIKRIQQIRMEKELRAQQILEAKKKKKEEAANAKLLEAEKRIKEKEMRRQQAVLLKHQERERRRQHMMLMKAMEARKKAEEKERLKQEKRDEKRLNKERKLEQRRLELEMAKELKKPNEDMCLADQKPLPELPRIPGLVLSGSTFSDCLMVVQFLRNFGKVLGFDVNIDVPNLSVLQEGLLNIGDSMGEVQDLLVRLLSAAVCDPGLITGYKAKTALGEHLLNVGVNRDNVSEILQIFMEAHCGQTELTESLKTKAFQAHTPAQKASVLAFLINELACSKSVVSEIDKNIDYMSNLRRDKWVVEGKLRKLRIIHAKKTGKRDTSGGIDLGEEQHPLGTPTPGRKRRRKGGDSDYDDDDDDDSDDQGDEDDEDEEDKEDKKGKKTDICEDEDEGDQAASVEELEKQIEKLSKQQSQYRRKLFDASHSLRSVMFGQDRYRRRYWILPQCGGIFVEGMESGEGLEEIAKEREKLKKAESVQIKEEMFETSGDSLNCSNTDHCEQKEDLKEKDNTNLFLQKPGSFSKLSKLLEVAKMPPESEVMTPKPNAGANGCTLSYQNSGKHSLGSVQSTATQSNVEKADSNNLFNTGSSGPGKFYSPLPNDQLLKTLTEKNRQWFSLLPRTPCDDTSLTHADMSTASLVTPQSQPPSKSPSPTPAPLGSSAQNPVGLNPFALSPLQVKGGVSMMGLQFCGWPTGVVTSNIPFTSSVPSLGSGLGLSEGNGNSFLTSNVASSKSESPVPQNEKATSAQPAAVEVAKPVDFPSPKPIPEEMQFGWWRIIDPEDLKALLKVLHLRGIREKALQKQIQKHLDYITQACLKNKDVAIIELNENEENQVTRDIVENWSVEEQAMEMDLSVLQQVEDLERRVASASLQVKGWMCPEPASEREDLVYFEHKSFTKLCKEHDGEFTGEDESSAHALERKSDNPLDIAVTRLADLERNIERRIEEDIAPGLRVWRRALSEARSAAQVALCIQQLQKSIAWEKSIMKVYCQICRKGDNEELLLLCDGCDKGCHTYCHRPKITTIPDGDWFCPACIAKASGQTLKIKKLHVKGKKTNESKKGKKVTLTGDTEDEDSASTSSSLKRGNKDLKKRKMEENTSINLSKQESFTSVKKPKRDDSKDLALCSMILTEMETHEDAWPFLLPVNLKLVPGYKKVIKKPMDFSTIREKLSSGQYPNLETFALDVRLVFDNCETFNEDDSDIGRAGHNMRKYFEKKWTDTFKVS
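BAZ2B 50 nM plus b-H3(5-23)K14Ac 50 nM, PBS pH 7.4/0.01% Tween-20, 30 min RT; compound added (max 110 uM), 30 min RT; streptavidin donor/Ni-chelate acceptor beads 10 ug/mL final, 20 min dark; AlphaScreen read.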
HP1b chromo inh: blocks HP1-beta chromodomain binding to methylated histone tails. AlphaScreen HP1-beta / biotin-H3K9me3 peptide binding. 0.56% of 390,000 active. P83916. Potency, µM (titrated, usually from 114 µM), for inactives: at the highest dose activity change, negative = inhibition, most hits filed as inhibitors; further: potency means the concentration at half of the fitted maximal effect; nearly all actives have a fitted effect of over 70% in size
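AlphaScreen: HP1-beta (50 nM) preformed 30 min with biotin-H3(1-18)K9me3 peptide (50 nM) in PBS pH 7.4, 0.01% Tween-20. Compound added for 30 min at RT, then streptavidin donor/nickel chelate acceptor beads (10 ug/mL) for 30 min.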
JMJD2A Tudor inh: JMJD2A Tudor domain (human) inhibition. 4.4% of 390,000 active. AlphaScreen JMJD2A-Tudor / H3K4me3 peptide binding. Potency, µM (highest dose often 114 µM), for inactives: at the top dose activity change, negative = inhibition, actives largely listed as inhibitors. AID 504339. O75164; further: potency means the concentration at half of the fitted maximal effect; on the % scale 0 is the no-effect control and ±100 the full control effect; nearly all actives have a fitted effect of over 50% in size
Numbers without * were called inactive; ? = inconclusive; · = no result given; [ ] = another dose, or the depositor's remark. Unless noted, the call rests on the fitted dose curve; in most records, active means well fitted inhibition curve with a large enough effect; inconclusive means small, poorly fitted or top-dose-only effect; inactive means no such curve, though single readings can be large or run the other way.

SMILES	KDM4E inh	PI5P4K alpha inh	L3MBTL1 inh	BAZ2B inh	HP1b chromo inh	JMJD2A Tudor inh
O=C(NCCc1ccccc1)c1ccc2nc(-c3ccco3)c(-c3ccco3)nc2c1	?	-63.3*	·	10µM*	?	56.2µM*
Cc1ccc(NC(=S)N/N=C/c2c(C)[nH]c3ccccc23)cc1	-29.5%	3.8	-4.8%	44.7µM*	?	44.7µM*
O=C(NC(=S)Nc1ccc(N2CCCCC2)cc1)c1ccc2c(c1)OCCO2	-19.7%	-1.4	-0.6%	10µM*	?	?
COC(=O)Cc1[nH]c(=S)[nH]c1C(=O)OC	2.8%	-5.3	1.8%	-5.4%	6.6%	3.16µM*
Cc1cc(C)nc(Nc2n[nH]c(COc3ccccc3)n2)n1	3.0%	?	1.3%	-3.2%	-3.5%	31.6µM*
Cc1ccc(OCc2cc(C(=O)N3CCc4[nH]cnc4C3c3ccccn3)no2)cc1C (configuration not stated)	·	-4.1	·	?	8.6%	?
Cc1ccc(NC(=O)CSc2nc(-c3ccco3)nc3cc(=O)[nH]n23)c(Cl)c1	·	?	·	44.7µM*	26.0%	?
COc1ccc(-c2ccc(CCC(=O)O)n2Cc2ccco2)cc1	?	-14.4	-10.9%	?	-4.0%	-29.6%
CC(=O)c1c(CC(=O)O)[nH]n(-c2nc3ccccc3s2)c1=O	-1.4%	·	·	-8.8%	-3.7%	79.4µM*
CC(CN1CCN(C)CC1)OC(=O)c1ccccc1Cl (configuration not stated)	1.7%	-5.4	2.7%	?	25.6%	79.4µM*
Cc1csc(Nc2cccc3ccccc23)n1	?	-1.0	-18.6%	50.1µM*	?	?
O=C(Nc1ccc(N2CCCCCC2)cc1)c1ccc[nH]1	·	5.7	-52.5%	44.7µM*	?	50.1µM*
CCOC(=O)COc1ccccc1C1C(C(=O)OC)=C(C)NC2=C1C(=O)c1ccccc12 (configuration not stated)	·	·	·	39.8µM*	?	39.8µM*
COc1ccccc1N1CCN(c2ccc(-c3nc(-c4ccccc4)no3)cc2[N+](=O)[O-])CC1	·	·	·	-2.0%	1.8%	-12.9%
CC(C(=O)Nc1ccc2c(c1)OCO2)N(C)CC(=O)Nc1ccccc1Cl (configuration not stated)	·	2.4	1.0%	·	35.6%	-8.4%
COc1cc(NC(=O)Cn2nnc(-c3ccc(C(F)(F)F)cc3)n2)c(C(=O)O)cc1OC	·	·	·	-5.9%	41.3%	-22.9%
Cc1ccc(C)c(N2CCN(C(=O)c3ccc4c(c3)c(C)c(C)n4C)CC2)c1	·	1.5	·	35.5µM*	?	44.7µM*
COc1ccccc1C(=O)Nc1c(C(=O)N2CCN(c3ccccc3F)CC2)oc2ccccc12	·	·	·	-36.5%[57.1 µM]	7.6%	-21.0%
CCCCNC(=O)C1CCN(C/C(C)=C/c2ccccc2)CC1	-27.4%	-8.4	-5.7%	50.1µM*	-9.4%	6.31µM*
COc1ccc([N+](=O)[O-])cc1-c1[nH]c(-c2ccc(C(=O)O)cc2)nc1-c1ccccc1	·	-6.3	-2.9%	?	-5.3%	?
O=C1c2ccccc2C(Nc2ccccc2)N1Cc1ccc2c(c1)OCO2 (configuration not stated)	-1.4%	-2.0	·	-30.9%	-4.8%	-29.4%
COC(=O)c1ccc(NC(=O)C2CCN(C(=O)c3ccc(F)cc3)CC2)cc1	·	·	·	0.2%	28.5%	1.0%
CCCn1cnc2cc(NCc3ccccc3O)ccc21	·	-0.2	·	-30.4%	4.0%	-35.9%
O=C(c1c(F)c(F)c(F)c(F)c1F)N1CCN(c2cccc(C(F)(F)F)c2)CC1	-21.3%	-9.8	?	0.0%	?	14.1µM*
CC(=NNC(=S)N1CC2CCC(CC2)C1)c1ccncn1	·	-5.8	·	·	?	14.1µM*
SMILES	KDM4E inh	PI5P4K alpha inh	L3MBTL1 inh	BAZ2B inh	HP1b chromo inh	JMJD2A Tudor inh
CCOC(=O)c1ccccc1NC(=O)CSc1ccc(-c2ccccn2)nn1	·	3.3	·	2.82µM*	54.7%	15.8µM*
O=C(N/N=C\c1ccc(Br)o1)C1COc2ccccc2O1 (configuration not stated)	-8.8%	?	-0.8%	50.1µM*	?	39.8µM*
Cc1ccc(Cl)cc1NS(=O)(=O)c1cc2c(cc1F)NC(=O)CC2	·	·	·	·	·	-7.1%
O=C(Nc1ccc2nc(C(F)(F)F)[nH]c2c1)[C@@H]1O[C@H](CO)[C@@H](O)[C@H]1O	·	-3.5	·	·	·	·
CCN(CC)c1ccc(C=Nc2ccc(C)cc2)c(O)c1	-4.9%	-0.7	1.1%	14.3%	72.3%	-1.7%
O=C(NC(=S)Nc1ccc2c(c1)OCCO2)c1ccccc1F	-19.0%	4.1	1.5%	-34.2%	28.1%	-26.9%
CC(=O)c1ccc(S(=O)(=O)N2Cc3ccccc3CC2C(=O)O)cc1 (configuration not stated)	-3.6%	0.1	?	?	-0.3%	17.8µM*
CC(C)(C)OC(=O)N1CCC[C@H]1c1nnc(SCC(=O)Nc2ccc(Br)cc2)o1	-6.3%	1.2	1.5%	-0.3%	11.8%	5.5%
CC(=O)Nc1ccc(Nc2nc(C)c([N+](=O)[O-])c(Nc3ccccc3)n2)cc1	3.4%	-17.9	-10.4%	-34.9%	9.2%	-15.2%
COc1ccc(C(=O)Nc2nnc(-c3ccccc3)s2)cc1	·	-7.4	-2.3%	-12.2%	8.0%	-30.6%
CC1(C)OC(=O)C2(Cc3cc([N+](=O)[O-])ccc3N3CCCCC32)C(=O)O1 (configuration not stated)	·	·	·	·	19.1%[57 µM]	-9.2%[57.1 µM]
C/C(=N\Nc1ncnc2sc(C)c(C)c12)c1ccccn1	·	0.1	·	7.08µM*	9.5%[57 µM]	31.6µM*
CC(C(=O)NC1C=CS(=O)(=O)C1)N1C(=O)/C(=C/c2ccc(Cl)cc2)SC1=S (configuration not stated)	·	-13.4	·	22.4µM*	-25.7%	?
COc1ccc(-n2nc([N+](=O)[O-])c(=NCCc3ccc(C)cc3)n2O)cc1	7.4%	0.5	·	?	?	50.1µM*
CCOC(=O)CSc1nnc(CNc2ccc(Cl)cc2)n1Cc1ccccc1	5.0%	-4.8	-5.5%	8.3%	13.6%	-24.8%
CCOC(=O)C1CCN(Cc2ccccc2C(F)(F)F)CC1	?	·	13.3%	79.4µM*	?	2.82µM*
COc1ccc(CN(C)C(=O)c2ccc(Cl)c(S(=O)(=O)NCc3cccnc3)c2)cc1F	·	6.8	15.0%	-20.8%	26.9%	-16.9%
COc1ccc(N=Cc2cc(Cc3ccccc3Cl)cc([N+](=O)[O-])c2O)cc1OC	?	?	·	?	-14.3%	?
Fc1ccc(-[n+]2nc(Nc3ccccc3)sc2-c2c3ccccc3cc3ccccc23)cc1	·	-62.8*	?	5.01µM*	?	15.8µM*
S=c1[nH]nc(COc2ccccc2)n1C1CCCCC1	-20.5%	0.2	-1.8%[11.4 µM]	-0.4%	8.6%	50.1µM*
CCCCn1c(=O)c2ccccc2n2c(=S)[nH]nc12	·	-17.9	·	?	-19.3%	3.55µM*
Cc1ccc(C2(C)NC(=O)N(CC(=O)Nc3ccccc3N3CCCC3)C2=O)cc1 (configuration not stated)	·	-3.0	2.82µM*	50.1µM*	-21.3%	?
CC(=S)c1c(C)cc2cc(C)ccn12	?	1.6	?	10µM*	22.4µM*	25.1µM*
O=[N+]([O-])c1cccnc1NCc1cccs1	-5.7%	0.4	·	-19.6%	13.5%	-29.4%
